12-LOX inh = Primary qHTS assay for inhibitors of human arachidonate 12S-lipoxygenase (ALOX12): Round 2. Potency, µM (series often up to 108 µM), without a hit: top-dose activity change, negative = inhibition, actives largely listed as inhibitors. hit rate 1.1% among 580,000. purified 12hLO, xylenol orange hydroperoxide absorbance. AID 1671190, 2021. Polyunsaturated fatty acid lipoxygenase ALOX12 (Homo sapiens), P18054; active = well fitted inhibition curve with a large enough effect; inconclusive = small, poorly fitted or top-dose-only effect, or another doubt; inactive = no such curve, though single readings can be large or run the other way; also: potency is read from the fitted curve at half-maximal effect; % is scaled to controls: 0 for no effect and ±100 for the full control effect
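Purified human 12hLO (150 nM final) in 25 mM Hepes, 0.01% Triton X-100, pH 7.0 was preincubated 15 min at room temperature with compound. Then 40 uM arachidonic acid was added, 30 min. Hydroperoxide was read by Fe-XO absorbance ratio 573/405 nm.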
KCNH2 3.1 inh = qHTS for Inhibitors of KCHN2 3.1: Mutant qHTS | Potassium voltage-gated channel subfamily H member 2, brain isoform KCNH2 3.1 (human) | U2OS KCNH2 3.1, thallium flux FluxOr; hits give low values | activity change, % (tested at about 1.8 µM) | hit rate 0.95% among 340,000;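 active = maximum activity change below -70%; inconclusive = maximum activity change from -70% to -50%; inactive = maximum activity change above -50%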;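 also: thallium influx rate constant from kinetic fluorescence after stimulation buffer; % is scaled to controls: 0 for no effect and ±100 for the full control effect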
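Normalized rate constant (relative to positive and negative DMSO controls) derived from a 2 min kinetic fluorescence read after stimulation; U2OS cells expressing the 3.1 isoform via virus at 1.77 x 10^8 /mL.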
hERG WT inh = qHTS for Inhibitors of KCHN2 3.1: Wildtype qHTS; Voltage-gated inwardly rectifying potassium channel KCNH2 (Homo sapiens), Q12809; U2OS, BacMam KCNH2, thallium flux FluxOr; hits give low values; activity change, % at 1.84 µM; hit rate 0.37% among 340,000;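 active = maximum activity change below -70%; inconclusive = maximum activity change between -70% and -50%; inactive = maximum activity change above -50%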; also: % is scaled to controls: 0 for no effect and ±100 for the full control effect
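U2OS cells transduced with wild-type KCNH2 virus are loaded with FluxOr dye for 45 min, and thallium flux is measured in kinetic reads before and after stimulation buffer. Rate constants are normalized to DMSO controls.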
ClpP mod = qHTS Assay for Activators of ClpP | ATP-dependent Clp protease proteolytic subunit (Bacillus subtilis (strain 168)), P80244 | purified B. subtilis ClpP, FRET peptide cleavage, 20 min | Potency, µM (top dose mostly 57.5 µM), inactives show at the top dose activity change, negative = active | hit rate 1.9% among 340,000; active = well fitted falling curve with a large enough effect; inconclusive = small, poorly fitted or top-dose-only effect; inactive = no such curve, though single readings can be large or run the other way; also: potency is read from the fitted curve at half-maximal effect; the source files actives as falling curves though it sought activators and does not explain the sign; nearly all actives have a fitted effect of over 65% in size
Target sequence (P80244 whole entry, looked up): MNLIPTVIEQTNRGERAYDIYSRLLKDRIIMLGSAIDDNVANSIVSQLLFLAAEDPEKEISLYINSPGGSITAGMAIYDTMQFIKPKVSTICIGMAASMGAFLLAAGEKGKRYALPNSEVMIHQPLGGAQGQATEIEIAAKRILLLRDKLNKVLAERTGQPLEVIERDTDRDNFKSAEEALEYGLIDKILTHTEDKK
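Buffer: 100 mM Tris/HCl pH8, 100 mM KCl, 0.05% low protease BSA, 2.5% glycerol, 0.01% Tween-20. ClpP 10 microg/mL final; 20 min RT; delta FRET normalized to ADEP and DMSO controls.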
LDHA inh = qHTS assay for inhibitors of human lactate dehydrogenase; L-lactate dehydrogenase A chain (Homo sapiens), P00338; purified LDHA, NADH/diaphorase-resazurin fluorescence; hits give low values; activity change, % (values are at about 110 or 230 µM); hit rate 0.15% among 480,000; AID 1347041, 2019; in the data active = activity change below about -30%; inconclusive = mostly about -25% to -30%;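 also: plate controls were DMSO wells for no effect and wells without enzyme for full effect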
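Resorufin fluorescence (ex540/em590), read at 0 and 20 min after diaphorase/resazurin addition, reports the NADH left after a 5 min room-temperature reaction of 2 nM human LDH5 with 0.06 mM NADH and 0.2 mM pyruvate.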
BCR signal inh = qHTS Assay to Find Inhibitors of Chronic Active B-Cell Receptor Signaling; AID 493014, 2011; ABC-DLBCL IkBa-CBG/CBR reporter, luminescence ratio, 4 h; Potency, µM (series often up to 46.1 µM), for the others: at the highest dose activity change, negative = inhibition, most hits filed as inhibitors; hit rate 0.05% among 340,000; active = well fitted inhibition curve with a large enough effect in the signal ratio, with a control signal flat, not every such curve was filed as active; inconclusive = small, poorly fitted or top-dose-only effect, or effect the other way, or a change in a side signal; the % refers to the signal ratio;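 also: potency is read from the fitted curve at half-maximal effect; plate controls were basal doxycycline-induced cells for no effect and cells given 10 µM MG132 for full effect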
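Compounds up to 46 uM were incubated four hours with TMD8 cells whose green CBG68 luciferase is fused to IkappaBalpha; red CBR luminescence normalised the signal, and concentration-effect curves were fitted to fusion, red and ratio data.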
An asterisk follows results filed as active; ! = not active in a repeat. A selection: hits, their analogues and other compounds. The true share with any hit is near 3%.

Cc1ccc(CNc2oc(-c3ccc(COc4ccc(Cl)cc4)o3)nc2C#N)cc1 was read as 12-LOX inh inconclusive, ClpP mod inconclusive and LDHA inh -12.
Screening CCN(C(=O)COC(=O)C1=COCCO1)c1c(N)n(Cc2ccccc2)c(=O)[nH]c1=O returned 12-LOX inh -24%, KCNH2 3.1 inh -13, hERG WT inh -9, ClpP mod 14µM*, LDHA inh -4 and BCR signal inh 0%.
N#Cc1c(-c2cccnc2)c2c([nH]c1=S)CCCC2 was read as 12-LOX inh inconclusive, KCNH2 3.1 inh -4, hERG WT inh -13, ClpP mod 1%, LDHA inh 12 and BCR signal inh 10%.
`O=[N+]([O-])c1cc(C(F)(F)F)ccc1NCCCCNS(=O)(=O)c1ccc(Cl)cc1` gave 12-LOX inh inconclusive, KCNH2 3.1 inh -103*, hERG WT inh -8, ClpP mod 2%, LDHA inh 4 and BCR signal inh -2%.
For CC1=C(OS(=O)(=O)c2ccc(C)cc2)C(C)(C)C(c2ccccc2)OC1=O (stereo not drawn) the results were 12-LOX inh -9% and LDHA inh -1.
Screening CCOCc1nc(C2CCCN2S(=O)(=O)c2c(C)noc2C)no1 (stereo not drawn) returned 12-LOX inh 3%.
COC(=O)c1c(C)[nH]c(C(=O)OC(C)C(=O)c2ccc(F)cc2F)c1C (stereo not drawn) was read as 12-LOX inh -36% and LDHA inh 0.
`Cc1cc(C)cc(C(=O)N2CCN(C3CCN(CCC(C)C)C3=O)CC2)c1` (stereo not drawn) gave 12-LOX inh 23%.
For O=C(OCC1C(COC(=O)c2cc([N+](=O)[O-])ccc2Cl)C1(Cl)Cl)c1cc([N+](=O)[O-])ccc1Cl (stereo not drawn) the results were 12-LOX inh 6% and LDHA inh 0.
COc1ccc(C(CNC(=O)c2cccc(NS(=O)(=O)c3ccccc3)c2)N2CCCC2)cc1 (stereo not drawn) was read as 12-LOX inh -27%, KCNH2 3.1 inh 10, hERG WT inh -1, ClpP mod 0% and LDHA inh -2.
Screening CCCCC(=O)Nc1nnc(/C=C/c2ccc(OC)cc2)s1 returned KCNH2 3.1 inh 18, hERG WT inh -10, ClpP mod 5%, LDHA inh -6 and BCR signal inh 0%.
`COc1ccc(NC(=O)c2ccc3c(c2)CCC3)cc1` gave 12-LOX inh -36% and LDHA inh 9.
Cc1nc2ncnn2c(N2CCOCC2)c1Cc1ccccc1 was read as 12-LOX inh -1% and LDHA inh 1.
`Cc1ccc2nc(C)c(C)c(C(=O)NCc3nc(-c4ncccn4)no3)c2c1` gave 12-LOX inh 72%.
O=C(COc1ccc(Cl)cc1Cl)NNC(=S)NCc1ccco1 was read as 12-LOX inh 45µM*, KCNH2 3.1 inh 16, hERG WT inh -3, ClpP mod -2%, LDHA inh -3 and BCR signal inh -29%.
`O=C(Nc1ccccc1)N1CCC(c2nn(-c3ccc(Cl)cc3)c(=O)[nH]2)CC1` gave 12-LOX inh 32µM*.
For COc1ccc(-c2[nH]ncc2CN2CCC(C(=O)c3ccc(F)cc3)CC2)cc1 the results were 12-LOX inh 49%, KCNH2 3.1 inh -93*, hERG WT inh -34, LDHA inh 3 and BCR signal inh 1%.
`Cc1ccc(-c2cc(-c3nnc(SCC(=O)N(C)CCC#N)n3N)c3ccccc3n2)cc1` gave 12-LOX inh 0%, KCNH2 3.1 inh 4, hERG WT inh 7, ClpP mod 16µM*, LDHA inh 2 and BCR signal inh 4%.
For Cc1cc(C)n(-c2nc3ccccc3c(=O)n2OCC(=O)N(C)C)n1 the results were 12-LOX inh 107%, KCNH2 3.1 inh -3, hERG WT inh 2, ClpP mod 7.9µM*, LDHA inh -11 and BCR signal inh 5%.
For Nc1ccccc1N=c1ssnc1Cl the results were 12-LOX inh inconclusive, KCNH2 3.1 inh 4, hERG WT inh 2, ClpP mod 4%, LDHA inh -5 and BCR signal inh inconclusive.
Screening N#Cc1ccc(COc2ccccc2C#N)cc1 returned 12-LOX inh -35% and LDHA inh -4.
COc1ccc(CCn2c(=O)[nH]c3cc(C(=O)N4CCN(c5ccccn5)CC4)ccc3c2=O)cc1OC was read as 12-LOX inh 38%, KCNH2 3.1 inh 7, hERG WT inh 1, ClpP mod 11µM*, LDHA inh -5 and BCR signal inh 1%.
Cc1ccc(CNC(=O)c2ccccc2NS(C)(=O)=O)cc1 was read as 12-LOX inh 0%, KCNH2 3.1 inh -10, hERG WT inh -5, ClpP mod 28µM*, LDHA inh -2 and BCR signal inh 2%.
Screening CCC(c1nnc(SCC(=O)Nc2ccc(N3CCOCC3)cc2)n1Cc1ccccc1)N(C)C (stereo not drawn) returned 12-LOX inh -2%, KCNH2 3.1 inh -3, hERG WT inh 8, ClpP mod -2%, LDHA inh 3 and BCR signal inh -7%.
Screening COc1ccc2c(c1)C1=NN(/C(C)=C/C(C)=O)C(c3ccc(F)cc3)C1CC2 (stereo not drawn) returned 12-LOX inh inconclusive, KCNH2 3.1 inh -20, hERG WT inh -5, ClpP mod 20µM*, LDHA inh 38 and BCR signal inh 0%.
COc1ccc(NS(=O)(=O)c2ccc3oc(SC(C)C(N)=O)nc3c2)cc1 (stereo not drawn) was read as KCNH2 3.1 inh 8, hERG WT inh 3, ClpP mod 32µM*, LDHA inh -7 and BCR signal inh -2%.
`Cn1nccc1C(=O)N1CCC2(CC1)NCCc1c2[nH]c2ccccc12` gave 12-LOX inh 5%.
COc1cccc(CNC(=O)c2ccc(-c3nc(CSc4ccccc4)c(C)o3)cc2)c1 was read as 12-LOX inh -22%, ClpP mod -14% and LDHA inh 6.
CCOc1ccc(-c2cc(C(=O)N3CCN(C)CC3)c3ccccc3n2)cc1 was read as 12-LOX inh -3%, KCNH2 3.1 inh 2, hERG WT inh 13, ClpP mod 28µM*, LDHA inh -2 and BCR signal inh 0%.
Screening COc1cccc(CN(CCC(=O)O)Cc2cccc(OC)c2)c1 returned 12-LOX inh 18µM*, KCNH2 3.1 inh 3, hERG WT inh -3, ClpP mod -6% and LDHA inh -19.

Screening results deposited in PubChem BioAssay by National Center for Advancing Translational Sciences (NCATS).
